# Laboratory results: ChEMBL document CHEMBL4513216, “Probing the Open Global Health Chemical Diversity Library for Multistage-Active Starting Points for Next-Generation Antimalarials” (ACS Infect Dis, 2020)
# The whole screen tested about 69,000 compounds, of which about 8,600 (12%) showed an effect of 50% or more. Many of the other results were omitted from the sample, so strong results are more common in it than they were.
# Tested on: Plasmodium berghei
# Experiment: Screen against P. berghei liver stage (PbLuc), transformed with Luciferase, at 10uM
# Type: functional, HepG2
# Conditions: tested at 10 uM
row,SMILES,INHIBITION [%]
1,Cc1nc(CN2C(=O)CCC23CCN(Cc2ccco2)CC3)cs1,3.17
2,Nc1cc(CC2COc3ccccc3C2)ccn1 (stereo not drawn),57.9
3,CS(=O)(=O)NCCN1CCCC1c1ccc(Cl)cc1 (stereo not drawn),50.3
4,Cc1n[nH]c(CN2CCN(c3ncnc4scc(C)c34)CC2)c1Cl,68.2
5,O=C(CCc1nc2cccnc2[nH]1)Nc1ccc2c(c1)NC(=O)CO2,14.8
6,O=C1COc2ccc(C(=O)NS(=O)(=O)c3cc(F)ccc3F)cc2N1,33.3
7,CCC(=O)N1CCN(C)C(=O)C(Cc2ccccc2-c2cccs2)C1 (stereo not drawn),22
8,NC(=O)c1cncc(Oc2cccc(CN3CCCC3)c2Cl)n1,24.4
9,O=C(N[C@@H]1CN(Cc2cccs2)[C@@H]2COC[C@@H]21)C1CCC1,-0.804
10,Cc1ccc(C)n1-c1ccsc1C(=O)NCC(=O)N1CCCC1,-7.7
11,O=C(O)CNC(=O)Cc1csc(-c2ccccc2F)n1,32.8
12,Nc1cc2c(nn1)CCN(C(=O)CCCC1CCCCC1)C2,70.8
13,NCC(=O)N1CCC(c2ccnc(Nc3cc(C(F)(F)F)ccn3)n2)C1 (stereo not drawn),19.3
14,Cc1ccc(C)c(CSc2nnc([C@@H](N)C(C)C)o2)c1,34.5
15,COC(=O)CN1CCN(c2nc3c(s2)c(C)nn3C)C(C)C1=O (stereo not drawn),52.9
16,CC(C)Nc1nc2c(c(NC3CC3)n1)CN(C(=O)c1ccnnc1)CC2,65.9
17,O=C(c1ccc(-c2ccc(O)nc2)s1)N1CCCCCC1,-13.87
18,Cc1cccc(CCC(=O)N2CCOCC2c2c(C)n[nH]c2C)c1 (stereo not drawn),-2.53
19,CCc1cnc(CN(C)C(=O)NC2CCN(CC3CC3)C2)s1 (stereo not drawn),39.2
20,Cc1noc(CN2CCC(c3ccnn3CCO)CC2)n1,49.6
21,Cn1cnc(S(=O)(=O)N2CC3(CCN(Cc4ccncc4)C3)C2)c1,21.3
22,CC(NC(=O)N(C)Cc1ccncc1)c1cn(-c2ccccc2)nn1 (stereo not drawn),60.1
23,COCC1CN(S(=O)(=O)N(C)C)Cc2ncn(CC3CC3)c21 (stereo not drawn),5.56

row,SMILES,INHIBITION [%]
1,CN1C(=O)C2(NC(=O)c3ccccc3O2)c2ccccc21 (stereo not drawn),34
2,CN(Cc1ccsc1)C(=O)CNC(=O)N1CCc2ccccc2C1,54.8
3,c1cncc(CNc2ccc3nc(C4CCNCC4)nn3c2)c1,29.4
4,O=C(c1cnn2cccnc12)N1CCCC(n2ccnc2)C1 (stereo not drawn),2.3
5,Cc1c(C(=O)NCCC(=O)N2CCCC2)cccc1-c1ccccn1,71.4
6,Cc1nc(Cc2ccccc2)nc2sc(C(=O)O)c(C)c12,53.1
7,COCc1noc(CN2CC(Cc3ccccc3)CC2=O)n1 (stereo not drawn),-23.3
8,COc1nc2cc(C)ccc2cc1CN(C)Cc1cc(C)[nH]n1,36.1
9,CC(C)c1cc(C(=O)N2C[C@@H]3CC[C@H]2CN(Cc2cccnc2)C3)no1,2.02
10,O=C(c1cccs1)N1CCN(Cc2cc(=O)c3ccccc3[nH]2)CC1,15.4
11,CCS(=O)(=O)N1CC[C@H]2O[C@H](c3nc(C)no3)CC[C@H]21,18.2
12,CCS(=O)(=O)c1ccc2c(c1)OCCO2,77.8
13,COc1cccc(C=CCCN2CCC(C(=O)N3CCCC3)CC2)c1,-16.1
14,Cc1ccc(OCC(C)NC(=O)CN(C)c2ccc(C#N)cn2)cc1 (stereo not drawn),8.38
15,O=C(c1cc(C2CC2)[nH]n1)N1CCN(Cc2ccc3c(c2)OCO3)CC1,9.54
16,COc1ccc2oc(C(C)NC(=O)NC3CCN(C)CC3)c(C)c2c1 (stereo not drawn),2.4
17,CCN(CC)C1CCN(C(=O)c2cc(-n3cccn3)ccc2Cl)CC1,14.6
18,O=C(O)c1cccc2c(Br)cccc12,73.9
19,Cc1cccc(CN2CCc3onc(CN(C)C)c3C2)n1,-14.2
20,CC(C)(C)CN(CCC#N)C(=O)Nc1cccc(N2CCNC2=O)c1,-45.2
21,CC(=O)Nc1nc(C(=O)N2CCCC2c2ccc(Br)cc2)cs1 (stereo not drawn),26.4
22,Cc1nc(C2CCNCC2)cc(N(C)Cc2cc3cc(F)ccc3[nH]2)n1,33.5
23,CC(=O)N1CCN(Cc2ccc(C)o2)CC2(CC(=O)N(C)C2)C1 (stereo not drawn),3.81

row,SMILES,INHIBITION [%]
1,CCN(CC)Cc1cn2c(n1)CN(C(=O)Cc1ccsc1)CC2,73.6
2,Cc1cc(NC(=O)CN2CCn3c(nnc3C(C)C)C2)n(C)n1,22.2
3,CCOc1cc(NC(=O)N2CCC3(CCOCC3)C2)ccc1C,-38.1
4,O=S(=O)(c1cccc(F)c1)N1CC[C@H]2[C@H]1CCN2c1ncccn1,-12.4
5,CCN(C(=O)Nc1nncs1)C(C)c1cccc(OC)c1 (stereo not drawn),-5.22
6,CC(C)c1nsc(N2CCOCC2)n1,7.3
7,c1ccc2oc(CCCN3CCOC(Cn4cncn4)C3)nc2c1 (stereo not drawn),47.1
8,COc1ccc(C)cc1CN1CCC(c2cc3ncccc3cn2)CC1,87.9
9,O=C(O)c1cc(C=Cc2cccc3ccccc23)ncn1,8.05
10,Clc1cccc(CNc2cnn(CCN3CCCCC3)c2)c1,21.2
11,Cc1cc(C)c(CNC(=O)N2CCCC2c2cccc(F)c2)c(=O)[nH]1 (stereo not drawn),27.8
12,COC(=O)CNC(=O)N1CCN(c2nc3ccccc3n2C)CC1,10.7
13,CCOc1cc(CNCCCn2ccnc2)cc(Cl)c1OC,49.5
14,CN(C)CC(=O)N1CCc2cccc(S(=O)(=O)N3CCOCC3)c2C1,21.2
15,Cc1nn(C)c2cn(C(C)C(=O)NCc3cccnc3)nc12 (stereo not drawn),-2.37
16,Cc1nc(CN2CCCN(c3nccs3)CC2)no1,-63.3
17,Cc1ccc(NCCCNC(=O)C2CC3(CCNCC3)CN2C)nc1 (stereo not drawn),37.1
18,CC(=O)N1CCC2(C1)CN(C(=O)C1CCOC1)C2 (stereo not drawn),9.97
19,COc1cc(N2C[C@H]3CN(CCN4CCCC4)C(=O)[C@H]3C2)ncn1,17.2
20,COc1ccccc1N1CCC(CNS(=O)(=O)c2cccs2)C1 (stereo not drawn),6.31
21,COc1ccc(CN(C)C(=O)NC(C)c2nncn2C)cc1F (stereo not drawn),-24.7
22,CC(C)c1cc(NC(=O)CNC2CCc3nc(C(C)C)nn3C2)on1 (stereo not drawn),35.7
